Molecules are shown by their SMILES. Records with an inconclusive call do not appear. Some structures have more than one record in an assay (separate samples or runs), and their calls can disagree. Activity calls are given as the source filed them. Unless noted, the call rests on the fitted dose curve; in most records, active means well fitted curve in the direction sought with a large enough effect in the repeat runs; inconclusive means weak or mixed curves; inactive means no such curve, though single readings can be large; an effect the other way counts as inactive or inconclusive.

Assay [1] can be described thus: qHTS assay to identify small molecule antagonists of the estrogen related receptor (ERR) signaling pathway from Tox21 library - cell viability counter screen (AID 1224834). Further: nearly all actives have a fitted effect of over 30% in size. Further: potency means the concentration at half of the fitted maximal effect. In short, it runs like this:
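Counter screen run in ERR cells (2,000 cells/well): cells pre-incubated 6 h, then treated with compounds for 17.5 h at 37 C. Fluorescence was read 30 min after CellTiter-Fluor addition.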

The target in assay [2] is Luciferin 4-monooxygenase (Photinus pyralis) (UniProt P08659). Put plainly: qHTS assay to identify small molecule inhibitors of firefly luciferase (AID 1224835). Further: nearly all actives have a fitted effect of over 25% in size. Further: potency means the concentration at half of the fitted maximal effect. The essentials:
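Biochemical qHTS: compounds run as interplate titrations against purified firefly enzyme, with D-luciferin and ATP each at its KM concentration. Light output recorded by CCD imaging.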

Assay [3] can be described thus: qHTS assay to identify small molecule agonists of the constitutive androstane receptor (CAR) signaling pathway - cell viability counter screen (AID 1224836). Further: nearly all actives have a fitted effect of over 45% in size. Further: potency means the concentration at half of the fitted maximal effect. In short, it runs like this:
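Multiplexed viability check: HepG2-CYP2B6-hCAR cells, 15-point compound dosing, 0.75 uM PK11195 final, 23 h at 37 C, CellTiter-Fluor fluorescence.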
In general terms: Quantitative high-throughput screening tests each substance at several concentrations.

The nature of assay [4]: qHTS assay to identify small molecule antagonists of the constitutive androstane receptor (CAR) signaling pathway - cell viability counter screen (AID 1224837). Further: nearly all actives have a fitted effect of over 45% in size. Further: potency means the concentration at half of the fitted maximal effect. In short, it runs like this: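 CITCO at 50 nM final was added alongside compounds (15 concentrations) to double-stable hCAR/CYP2B6-2.2kb HepG2 cells. Following 23 hr at 37 C, cell viability was quantified by CellTiter-Fluor fluorescence intensity.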

Assay [5] has as its target Nuclear receptor subfamily 1 group I member 3 (Homo sapiens) (UniProt Q14994). Briefly: qHTS assay to identify small molecule antagonists of the constitutive androstane receptor (CAR) signaling pathway (AID 1224838). Further: nearly all actives have a fitted effect of over 40% in size. Further: potency means the concentration at half of the fitted maximal effect. The essentials: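 Inhibition of CITCO-driven (50 nM final) CYP2B6 reporter expression is measured in HepG2 cells stably carrying hCAR. Fifteen compound concentrations are applied for 24 h at 37 C, followed by luciferase luminescence.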

A short description of assay [6]: qHTS assay to identify small molecule antagonists of the estrogen related receptor signaling pathway with the pleiotropic PPARgamma coactivator (PGC) from Tox21 10K library - cell viability counter screen (AID 1224840; active means well fitted cell-killing curve with a large enough effect in the repeat runs, not every such curve was filed as active; further: nearly all actives have a fitted effect of over 40% in size; further: potency means the concentration at half of the fitted maximal effect). The essentials: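 Readout: fluorescence intensity from CellTiter-Fluor after 30 min at 37 C/5% CO2. Preceded by 17.5 h treatment of PGC/ERR cells with DMSO-dissolved compounds, added 6 h post-seeding.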

The nature of assay [7]: qHTS assay to identify small molecule agonists of the estrogen related receptor signaling pathway with the pleiotropic PPARgamma coactivator (PGC) from Tox21 10K library (AID 1224842). Further: nearly all actives have a fitted effect of over 15% in size. The essentials:
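PGC/ERR reporter cell line, 2,000 cells per well, incubated 6 h at 37 C before 23 nL compound in DMSO was added. After 18 h at 37 C, One-Glo luminescence read following 30 min at room temperature.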

A short description of assay [8]: qHTS assay to identify small molecule antagonists of the estrogen related receptor signaling pathway with the pleiotropic PPARgamma coactivator (PGC) from Tox21 10K library (AID 1224841; call rule not given here; further: actives are mostly falling curves and most rising ones were filed inactive; nearly all actives have a fitted effect of over 50% in size; further: potency means the concentration at half of the fitted maximal effect). The essentials: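 One-Glo luminescence, measured after half an hour at room temperature, quantified reporter output of PGC/ERR cells. These had been plated at 2,000 per well, incubated 6 h, dosed with compounds in DMSO, then kept 18 h at 37 C.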

For assay [9], the target named is Nuclear receptor subfamily 1 group I member 3 (Homo sapiens) (UniProt Q14994). Briefly: qHTS assay to identify small molecule agonists of the constitutive androstane receptor (CAR) signaling pathway (AID 1224839). Further: series mostly up to about 92 µM; nearly all actives have a fitted effect of over 15% in size. The essentials: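 Using human hepatoma HepG2 cells engineered with hCAR and a CYP2B6-2.2kb reporter, 15-concentration compound series were incubated 24 h alongside PK11195 at 0.75 uM final, with luminescence quantified afterwards.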
Nuclear receptor subfamily 1 group I member 3 (Homo sapiens), sequence (Q14994 whole entry, looked up): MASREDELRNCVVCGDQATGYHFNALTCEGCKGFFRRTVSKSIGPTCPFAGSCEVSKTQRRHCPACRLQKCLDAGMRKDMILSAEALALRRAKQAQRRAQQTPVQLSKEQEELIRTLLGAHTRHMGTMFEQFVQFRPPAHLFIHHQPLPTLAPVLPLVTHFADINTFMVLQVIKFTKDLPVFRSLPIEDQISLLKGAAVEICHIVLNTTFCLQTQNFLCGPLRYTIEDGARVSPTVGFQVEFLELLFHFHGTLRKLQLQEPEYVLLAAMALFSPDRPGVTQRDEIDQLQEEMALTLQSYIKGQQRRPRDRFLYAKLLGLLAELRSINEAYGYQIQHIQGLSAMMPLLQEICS

Luciferin 4-monooxygenase (Photinus pyralis), sequence (P08659 whole entry, looked up): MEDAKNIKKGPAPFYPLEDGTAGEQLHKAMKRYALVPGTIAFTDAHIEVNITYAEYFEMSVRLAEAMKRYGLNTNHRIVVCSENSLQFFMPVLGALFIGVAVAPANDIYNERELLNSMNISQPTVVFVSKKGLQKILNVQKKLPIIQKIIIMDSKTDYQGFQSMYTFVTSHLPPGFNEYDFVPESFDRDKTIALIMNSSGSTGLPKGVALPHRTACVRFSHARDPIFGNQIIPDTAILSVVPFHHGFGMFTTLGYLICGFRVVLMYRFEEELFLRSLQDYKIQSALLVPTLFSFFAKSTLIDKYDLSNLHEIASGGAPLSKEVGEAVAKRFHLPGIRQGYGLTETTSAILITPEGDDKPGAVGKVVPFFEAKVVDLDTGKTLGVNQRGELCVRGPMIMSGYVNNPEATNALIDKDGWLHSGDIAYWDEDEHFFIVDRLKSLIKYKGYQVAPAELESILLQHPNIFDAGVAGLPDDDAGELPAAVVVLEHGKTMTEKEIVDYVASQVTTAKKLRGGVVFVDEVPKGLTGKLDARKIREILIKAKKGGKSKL

Take `CC(=O)OCCN(CCOC(C)=O)c1ccc(N=Nc2ccc([N+](=O)[O-])cc2C#N)cc1`: the Potency in assay [1] is 48.6 µM (active); in [2], 35.6 µM (active); in assay [6], 48.6 µM (active). Besides, the Potency result in assay [3], in assay [4], in [5] and in assay [7] was “inactive” each time.

As to `CCCCCCCC/C=C\CCCCCCCCCCCC(=O)O`, the Potency result in assay [1], in assay [2], in assay [3], in [4], in [5] and in assay [6] was “inactive” each time.

Turning to `O=C1c2ccccc2C(=O)c2c(O)c(O)cc(O)c21`, the Potency in assay [1] was 30.6 µM (active); in assay [2], 44.8 µM (active). Moreover, the Potency result in [3], in assay [4], in assay [5], in assay [8] and in assay [7] was “inactive” each time.

With `CCCCOc1ccc(OCCCN2CCOCC2)cc1`, the Potency entry in [1], in assay [2], in assay [3], in assay [4], in assay [5] and in assay [6] was “inactive” in each case.

In the case of `CC(C)(C)C(=O)C(=O)O`, the Potency entry in assay [1], in [2], in assay [3], in assay [4], in assay [5] and in assay [6] was “inactive” in each case.

For `CCCCCC[C@@H](O)C/C=C\CCCCCCCC(=O)O`, the Potency entry in assay [1], in assay [2], in [3], in [4], in assay [5] and in assay [8] was “inactive” throughout. Also, the Potency result in [7] was “inactive”.

In the case of `CCC1NC(=O)c2cc(S(N)(=O)=O)c(Cl)cc2N1` (configuration not stated), the Potency result in assay [1], in [2], in assay [3], in assay [4], in assay [5] and in assay [6] was “inactive” each time.

Consider `Cc1cc(O)ccc1O`, for which the Potency in assay [1] and in assay [6] was 61.8 µM (active) each time. Further, the Potency result in assay [2], in [3], in [4], in [5], in assay [8] and in [7] was “inactive” throughout.

Consider `CC1(C)[C@@H](OC(=O)CCC(=O)O)CC[C@]2(C)[C@H]3C(=O)C=C4[C@@H]5C[C@@](C)(C(=O)O)CC[C@]5(C)CC[C@@]4(C)[C@]3(C)CC[C@@H]12`, for which the Potency entry in [1], in assay [2], in assay [3], in [4], in assay [5] and in assay [6] was “inactive” throughout. Further, the Potency entry in [8] and in assay [7] was “inactive” throughout.

Consider `Nc1nnc(-c2ccc([N+](=O)[O-])o2)o1`, for which the Potency in [1] was 48.6 µM (active); in assay [3], 30.6 µM (active); in assay [4], 48.6 µM (active). The Potency entry in [2] and in assay [9] was “inactive” each time.

Take `CCCC(=O)C(=O)O`: the Potency result in [1], in [2], in assay [3], in [4], in assay [5] and in assay [6] was “inactive” each time.

`CC(C)=CCC/C(C)=C/CC/C(C)=C/C(=O)OCC(=O)[C@@]1(O)CC[C@H]2[C@@H]3CCC4=CC(=O)C=C[C@]4(C)[C@H]3[C@@H](O)C[C@@]21C`: the Potency was 29.8 µM (active) in [1] and 16.8 µM (active) in [8]. In addition, the Potency entry in [2], in assay [3], in assay [4], in assay [5], in assay [6] and in [7] was “inactive” throughout.

With `C(=C\c1ccccc1)/c1ccccc1`, the Potency result in [1], in [3], in [4], in [5], in assay [6] and in [8] was “inactive” throughout. Besides, the Potency in [2] is 7.9 µM (active).

With `CN1CCCC(n2nc(Cc3ccc(Cl)cc3)c3ccccc3c2=O)CC1` (configuration not stated), the Potency in assay [1] is 29.8 µM (active); in assay [3] it was 23.7 µM (active); in [4], 16.8 µM (active). In addition, the Potency result in assay [2], in [9], in [6], in assay [8] and in assay [7] was “inactive” throughout.

Regarding `c1csc(SSc2cccs2)c1`, the Potency in [1] is 54.5 µM (active); in [2], 22.4 µM (active); in assay [3], 54.5 µM (active); in assay [4] it was 48.6 µM (active); in [5], 43.3 µM (active). Also, the Potency result in assay [9] and in [7] was “inactive” in each case.

Consider `CCCCN(CCCC)C(C(N)=O)c1ccc(OC)cc1` (configuration not stated), for which the Potency result in assay [1], in assay [2], in [3], in assay [4], in assay [5] and in assay [6] was “inactive” each time.

Regarding `C/C=C/C=C/C=O`, the Potency result in assay [1], in assay [2], in [3], in assay [4], in assay [5] and in [6] was “inactive” throughout. The Potency result in assay [8] and in assay [7] was “inactive” each time.

Take `C[C@]12CC[C@@H]3c4ccc(O)cc4CC[C@H]3[C@@H]1CC[C@@H]2OC(=O)CCC1CCCC1`: the Potency in assay [1] was 61.1 µM (active) and inactive; in [6], 61.1 µM (active) and inactive. The Potency entry in assay [2], in [3], in assay [4], in assay [5], in assay [8] and in [7] was “inactive” each time.

Regarding `CCCCCCCCOc1ccc(C(=O)O)cc1`, the Potency entry in assay [1], in assay [3], in [4], in [5] and in [6] was “inactive” in each case. Further, the Potency in [2] was 31.4 µM (active).

Consider `CN(C)CCN1C(=O)c2ccccc2N(C)c2ccccc21`, for which the Potency entry in [1], in assay [2], in assay [3], in [4], in assay [5] and in [6] was “inactive” in each case.

In the case of `CC(O)c1ccccc1` (configuration not stated), the Potency entry in [1], in [2], in assay [3], in [4], in [5] and in assay [6] was “inactive” each time. The Potency result in assay [8] and in [7] was “inactive” each time.

Consider `Cc1ccc2c(Br)cc(Br)c(O)c2n1`, for which the Potency in [1] is 11.9 µM (active). For the same compound, the Potency result in assay [2], in assay [3], in assay [4], in [5], in assay [9] and in assay [7] was “inactive” in each case.

Take `CC(=O)OCC[N+](C)(C)C`: the Potency entry in [1], in [2], in assay [3], in assay [4], in assay [5] and in [6] was “inactive” each time.

`CC1=C(Br)C(=O)C(Br)=C/C1=C(/c1ccccc1S(=O)(=O)O)c1cc(Br)c(O)c(Br)c1C`: the Potency is 18.6 µM (active) in assay [1]; 19.2 µM (active) in [2]; 18.6 µM (active) in [3]; 33 µM (active) in [4]; 18.6 µM (active) in [5]; 18.6 µM (active) in assay [6]. The Potency in assay [8] is 16.5 µM (active). Moreover, the Potency result in [7] was “inactive”.

For `N#CCc1ccc(Cl)cc1Cl`, the Potency result in [1], in assay [2], in assay [3], in assay [4], in assay [5] and in assay [6] was “inactive” in each case. Further, the Potency entry in assay [8] and in [7] was “inactive” in each case.

As for `FC(F)(F)c1ccccc1Cl`, the Potency entry in [1], in [2], in assay [3], in [4], in [5] and in assay [8] was “inactive” throughout. The Potency entry in [7] was “inactive”.

In the case of `CCCCCCCCCCCCCCN(CCO)CCO`, the Potency in assay [1] is 61.1 µM (active); in assay [3], 61.1 µM (active); in assay [4], 61.1 µM (active); in assay [5], 48.6 µM (active); in [6], 54.5 µM (active). The Potency entry in [2] and in assay [7] was “inactive” throughout.

In the case of `CN1CCCN=C1COC(=O)C(O)(c1ccccc1)C1CCCCC1` (configuration not stated), the Potency entry in [1], in assay [2], in assay [3], in assay [4], in assay [5] and in assay [8] was “inactive” throughout. The Potency entry in assay [7] was “inactive”.

Consider `CC(=O)Nc1ccc(C)cc1C`, for which the Potency result in assay [1], in [2], in assay [3], in assay [4], in assay [5] and in assay [6] was “inactive” each time. Further, the Potency entry in assay [8] and in assay [7] was “inactive” in each case.

The record behind these values is PubChem BioAssay (Tox21).
